Source: the supplement of paper PMC6555819

Experiments:
Experiment in all cases: PBM binding z-score (relative to random genomic background probes); higher = stronger binding; sequences stand for … in GC…GCGATTGACAGCGTAGAATGAAGG
[1] = test system: FXR:RXRa (NR concentration 270 nM, RXRa partner concentration 90 nM)
Procedure, shortened: (§1)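 Binding z-scores were set against random background probes. The data came from custom Agilent 4×180K protein-binding microarrays carrying double-stranded probes with 34-nt variable regions, incubated 1 h with ligand-free nuclear receptor dimers. Partner-specific antibodies detected binding, and scanned fluorescence was regression-normalized.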

[2] = test system: LXRa:RXRa (NR concentration 270 nM, RXRa partner concentration 90 nM)
Procedure, shortened: as §1

[3] = test system: LXRa homodimer (NR concentration 270 nM)
Procedure, shortened: as §1

[4] = test system: LXRb:RXRa (NR concentration 270 nM, RXRa partner concentration 90 nM)
Procedure, shortened: as §1

[5] = test system: LXRb homodimer (NR concentration 270 nM)
Procedure, shortened: as §1

[6] = test system: PPARa:RXRa (NR concentration 270 nM, RXRa partner concentration 90 nM)
Procedure, shortened: as §1

[7] = test system: PPARg:RXRa (NR concentration 180 nM, RXRa partner concentration 90 nM)
Procedure, shortened: as §1

[8] = test system: PPARg:RXRa 270nM:90nM, anti-RXR (NR concentration 270 nM, RXRa partner concentration 90 nM)
Procedure, shortened: as §1

[9] = test system: PPARg:RXRa 30nM:10nM, anti-RXR (NR concentration 30 nM, RXRa partner concentration 10 nM)
Procedure, shortened: as §1

[10] = test system: PPARg:RXRa 90nM:30nM, anti-RXR (NR concentration 90 nM, RXRa partner concentration 30 nM)
Procedure, shortened: as §1

[11] = test system: PPARg:RXRa DBDmut IVT, anti-RXR (DBD mutation: RXRa K156A/R161A, NR concentration 270 nM, RXRa partner concentration 90 nM)
Procedure, shortened: as §1

[12] = test system: PPARg:RXRa IVT, anti-PPARg (NR concentration 270 nM, RXRa partner concentration 90 nM)
Procedure, shortened: as §1

[13] = test system: PPARg DBDmut:RXRa IVT, anti-PPARg (DBD mutation: PPARg1 K132A/R137A, NR concentration 270 nM, RXRa partner concentration 90 nM)
Procedure, shortened: as §1

[14] = test system: PPARg DBDmut IVT, anti-PPARg (DBD mutation: PPARg1 K132A/R137A, NR concentration 270 nM)
Procedure, shortened: as §1

[15] = test system: PPARg homodimer (NR concentration 180 nM)
Procedure, shortened: as §1

[16] = test system: PXR:RXRa (NR concentration 270 nM, RXRa partner concentration 90 nM)
Procedure, shortened: as §1

[17] = test system: PXR homodimer (NR concentration 270 nM)
Procedure, shortened: as §1

[18] = test system: RARa:RXR (NR concentration 270 nM, RXRa partner concentration 90 nM)
Procedure, shortened: as §1

[19] = test system: RARa homodimer (NR concentration 270 nM)
Procedure, shortened: as §1

[20] = test system: RARb:RXRa (NR concentration 270 nM, RXRa partner concentration 90 nM)
Procedure, shortened: as §1

| Sequence | PBM binding z-score [1] | PBM binding z-score [2] | PBM binding z-score [3] | PBM binding z-score [4] | PBM binding z-score [5] | PBM binding z-score [6] | PBM binding z-score [7] | PBM binding z-score [8] | PBM binding z-score [9] | PBM binding z-score [10] | PBM binding z-score [11] | PBM binding z-score [12] | PBM binding z-score [13] | PBM binding z-score [14] | PBM binding z-score [15] | PBM binding z-score [16] | PBM binding z-score [17] | PBM binding z-score [18] | PBM binding z-score [19] | PBM binding z-score [20] |
| --- | --- | --- | --- | --- | --- | --- | --- | --- | --- | --- | --- | --- | --- | --- | --- | --- | --- | --- | --- | --- |
| CGTCCAAGGTCAAGGTCAGTGATAGAGACTCGAA | 7.73 | 5.59 | 1.52 | 4.55 | 0.758 | 6.02 | 6.2 | 6.15 | 2.73 | 4.98 | 3.79 | 4.5 | 1.28 | 0.138 | 4.99 | 5.05 | 1.18 | 5.44 | 2.41 | 5.73 |
| CATACAGGGTCAGATAGGCCAGAGTAGGGACGGC | 4.34 | 3.14 | 0.146 | 2.31 | 0.65 | 4.26 | 3.15 | 2.6 | 0.58 | 1.71 | 0.492 | 2.13 | 1.29 | 1.07 | 2.72 | 2.05 | 0.241 | 2.94 | 0.209 | 3.55 |
| CAAACTAGGTCACGAACGGTCAAAGTCGAATGAC | 5.85 | 7.42 | 4.34 | 5.78 | 1.18 | 5.62 | 9.57 | 8.01 | 5.99 | 7.93 | 8.77 | 9.13 | 8.12 | 6.44 | 4.03 | 3.71 | 0.663 | 4.05 | 2.03 | 4.7 |
| TCTATTAGTTGATTAGGGCAAGCGAAACAGCGGA | 0.582 | 0.347 | 0.126 | 0.37 | 0.284 | 0.756 | -0.0527 | 2.03 | 3.67 | 2.81 | 1.88 | 1.33 | 0.35 | 0.93 | 0.455 | 0.314 | 0.381 | 0.428 | 1.01 | 0.893 |
| TCTCGGAGGACACGAACGTCAGAGCTTTCCAGAG | 0.0459 | 0.0114 | -0.625 | -0.532 | -1.31 | 0.0688 | 0.0947 | 0.795 | 1.95 | 1.18 | 0.985 | -0.0503 | -0.617 | -1.23 | -1.43 | -0.256 | -0.522 | -0.0977 | -1.21 | 1.35 |
| TTTACAGGGTCAAAGGCCAGAGTACGAATGTCGA | 6.76 | 5.85 | 2.22 | 4.87 | 1.18 | 6.03 | 8.6 | 7.65 | 6.04 | 7.79 | 3.26 | 5.18 | 1.93 | 1.36 | 1.8 | 4.41 | 0.247 | 6 | 1.16 | 4.52 |
| TCATATAGGTATAGGTGAAAGTCGAACGATATGA | 0.449 | 0.366 | -0.346 | 0.177 | -0.47 | 1.42 | 1.72 | 2.44 | 3.51 | 3.05 | 2.01 | 1.55 | 0.818 | 1.13 | 0.0595 | 0.316 | 0.0974 | 0.665 | 0.0245 | 0.587 |
